{"source": "paper PMC11062922", "about": "(Nature Chemical Biology, 2023)", "set-up_in_all_cases": "species or system human, MV4-11 + K-562 + COLO205 + SK-N-BE2 + OVCAR-8", "key": {"ADRBK1": {"tested_on": "ADRBK1", "details": "read-out: apparent Kd; compound concentrations:100 nM and 1000 nM (sheet 'Samples'); n = 1"}, "AGPS": {"tested_on": "AGPS", "details": "read-out: apparent Kd; compound concentrations:100 nM and 1000 nM (sheet 'Samples'); n = 1"}, "AKT1": {"tested_on": "AKT1", "details": "read-out: apparent Kd; compound concentrations:100 nM and 1000 nM (sheet 'Samples'); n = 1"}, "AKT2": {"tested_on": "AKT2", "details": "read-out: apparent Kd; compound concentrations:100 nM and 1000 nM (sheet 'Samples'); n = 1"}, "AKT3": {"tested_on": "AKT3", "details": "read-out: apparent Kd; compound concentrations:100 nM and 1000 nM (sheet 'Samples'); n = 1"}, "CDK16": {"tested_on": "CDK16", "details": "read-out: apparent Kd; compound concentrations:100 nM and 1000 nM (sheet 'Samples'); n = 1"}, "CDK17": {"tested_on": "CDK17", "details": "read-out: apparent Kd; compound concentrations:100 nM and 1000 nM (sheet 'Samples'); n = 1"}, "DJA1": {"tested_on": "T1, DJA1", "T1 construct": "gene DNAJA1", "details": "read-out: apparent Kd; compound concentrations:100 nM and 1000 nM (sheet 'Samples'); n = 1"}, "FLT3": {"tested_on": "FLT3", "details": "read-out: apparent Kd; compound concentrations:100 nM and 1000 nM (sheet 'Samples'); n = 1"}, "ILK": {"tested_on": "ILK", "details": "read-out: apparent Kd; compound concentrations:100 nM and 1000 nM (sheet 'Samples'); n = 1"}, "MAP2K1": {"tested_on": "MAP2K1", "details": "read-out: apparent Kd; compound concentrations:100 nM and 1000 nM (sheet 'Samples'); n = 1"}, "MAP2K2": {"tested_on": "MAP2K2", "details": "read-out: apparent Kd; compound concentrations:100 nM and 1000 nM (sheet 'Samples'); n = 1"}, "NNT": {"tested_on": "NNT", "details": "read-out: apparent Kd; compound concentrations:100 nM and 1000 nM (sheet 'Samples'); n = 1"}, "NQO1": {"tested_on": "NQO1", "details": "read-out: apparent Kd; compound concentrations:100 nM and 1000 nM (sheet 'Samples'); n = 1"}, "PDGFRB": {"tested_on": "PDGFRB", "details": "read-out: apparent Kd; compound concentrations:100 nM and 1000 nM (sheet 'Samples'); n = 1"}, "PIP4K2C": {"tested_on": "PIP4K2C", "details": "read-out: apparent Kd; compound concentrations:100 nM and 1000 nM (sheet 'Samples'); n = 1"}, "PRKAG1": {"tested_on": "PRKAG1", "details": "read-out: apparent Kd; compound concentrations:100 nM and 1000 nM (sheet 'Samples'); n = 1"}, "PRKAG2": {"tested_on": "PRKAG2", "details": "read-out: apparent Kd; compound concentrations:100 nM and 1000 nM (sheet 'Samples'); n = 1"}, "PYGL": {"tested_on": "PYGL", "details": "read-out: apparent Kd; compound concentrations:100 nM and 1000 nM (sheet 'Samples'); n = 1"}, "RIOK2": {"tested_on": "RIOK2", "details": "read-out: apparent Kd; compound concentrations:100 nM and 1000 nM (sheet 'Samples'); n = 1"}, "STK26": {"tested_on": "STK26", "details": "read-out: apparent Kd; compound concentrations:100 nM and 1000 nM (sheet 'Samples'); n = 1"}, "VDAC3": {"tested_on": "VDAC3", "details": "read-out: apparent Kd; compound concentrations:100 nM and 1000 nM (sheet 'Samples'); n = 1"}, "ADK": {"tested_on": "ADK", "details": "read-out: apparent Kd; compound concentrations: 100 nM and 1000 nM (sheet 'Samples'), CATDS: 5.0768617440539301E-2; n = 1"}, "CLK1": {"tested_on": "CLK1", "details": "read-out: apparent Kd; compound concentrations: 100 nM and 1000 nM (sheet 'Samples'), CATDS: 5.4208995397741003E-2; n = 1"}, "DYRK1A": {"tested_on": "DYRK1A", "details": "read-out: apparent Kd; compound concentrations: 100 nM and 1000 nM (sheet 'Samples'), CATDS: 5.0124883186775999E-2; n = 1"}, "GSK3A": {"tested_on": "GSK3A", "details": "read-out: apparent Kd; compound concentrations: 100 nM and 1000 nM (sheet 'Samples'), CATDS: 9.7790905070532702E-2; n = 1"}, "GSK3B": {"tested_on": "GSK3B", "details": "read-out: apparent Kd; compound concentrations: 100 nM and 1000 nM (sheet 'Samples'), CATDS: 0.116009702502103; n = 1"}, "ICK": {"tested_on": "ICK", "details": "read-out: apparent Kd; compound concentrations: 100 nM and 1000 nM (sheet 'Samples'), CATDS: 5.3965454645481803E-2; n = 1"}, "NQO2": {"tested_on": "NQO2", "details": "read-out: apparent Kd; compound concentrations: 100 nM and 1000 nM (sheet 'Samples'), CATDS: 5.4334591839862598E-2; n = 1"}, "PRKCA": {"tested_on": "PRKCA", "details": "read-out: apparent Kd; compound concentrations: 100 nM and 1000 nM (sheet 'Samples'), CATDS: 0.15913397901311099; n = 1"}, "PRKCB": {"tested_on": "PRKCB", "details": "read-out: apparent Kd; compound concentrations: 100 nM and 1000 nM (sheet 'Samples'), CATDS: 9.8351239927142994E-2; n = 1"}, "PRKCD": {"tested_on": "PRKCD", "details": "read-out: apparent Kd; compound concentrations: 100 nM and 1000 nM (sheet 'Samples'), CATDS: 0.131457549494816; n = 1"}, "PRKCQ": {"tested_on": "PRKCQ", "details": "read-out: apparent Kd; compound concentrations: 100 nM and 1000 nM (sheet 'Samples'), CATDS: 0.25317838429330802; n = 1"}, "RPS6KA6": {"tested_on": "RPS6KA6", "details": "read-out: apparent Kd; compound concentrations: 100 nM and 1000 nM (sheet 'Samples'), CATDS: 0.14606611193567601; n = 1"}, "RPS6KB1": {"tested_on": "RPS6KB1", "details": "read-out: apparent Kd; compound concentrations: 100 nM and 1000 nM (sheet 'Samples'), CATDS: 4.9333736806527098E-2; n = 1"}}, "data": [{"smiles": "NS(=O)(=O)c1ccc(Nc2ncc(-c3ccccc3)o2)cc1", "note": "[GW572399X]", "values": [{"measurement": "potency estimated from few doses", "setting": "ADRBK1", "result": 1.91, "unit": "µM"}, {"measurement": "potency estimated from few doses", "setting": "AGPS", "result": 2.05, "unit": "µM"}, {"measurement": "potency estimated from few doses", "setting": "AKT1", "result": 1.96, "unit": "µM"}, {"measurement": "potency estimated from few doses", "setting": "AKT2", "result": 1.97, "unit": "µM"}, {"measurement": "potency estimated from few doses", "setting": "AKT3", "result": 1.56, "unit": "µM"}, {"measurement": "potency estimated from few doses", "setting": "CDK16", "result": 1.76, "unit": "µM"}, {"measurement": "potency estimated from few doses", "setting": "CDK17", "result": 2.1, "unit": "µM"}, {"measurement": "potency estimated from few doses", "setting": "DJA1", "result": 1.31, "unit": "µM"}, {"measurement": "potency estimated from few doses", "setting": "FLT3", "result": 0.164, "unit": "µM"}, {"measurement": "potency estimated from few doses", "setting": "ILK", "result": 1.87, "unit": "µM"}, {"measurement": "potency estimated from few doses", "setting": "MAP2K1", "result": 1.42, "unit": "µM"}, {"measurement": "potency estimated from few doses", "setting": "MAP2K2", "result": 1.74, "unit": "µM"}, {"measurement": "potency estimated from few doses", "setting": "NNT", "result": 1.77, "unit": "µM"}, {"measurement": "potency estimated from few doses", "setting": "NQO1", "result": 1.9, "unit": "µM"}, {"measurement": "potency estimated from few doses", "setting": "PDGFRB", "result": 1.48, "unit": "µM"}, {"measurement": "potency estimated from few doses", "setting": "PIP4K2C", "result": 2.29, "unit": "µM"}, {"measurement": "potency estimated from few doses", "setting": "PRKAG1", "result": 1.79, "unit": "µM"}, {"measurement": "potency estimated from few doses", "setting": "PRKAG2", "result": 1.38, "unit": "µM"}, {"measurement": "potency estimated from few doses", "setting": "PYGL", "result": 1.9, "unit": "µM"}, {"measurement": "potency estimated from few doses", "setting": "RIOK2", "result": 2.16, "unit": "µM"}, {"measurement": "potency estimated from few doses", "setting": "STK26", "result": 1.4, "unit": "µM"}, {"measurement": "potency estimated from few doses", "setting": "VDAC3", "result": 1.58, "unit": "µM"}]}, {"smiles": "Cn1cc(C2=C(c3cn(CCCNC(=N)N)c4ccccc34)C(=O)NC2=O)c2ccccc21", "note": "[RO0318352-000]", "values": [{"measurement": "potency estimated from few doses", "setting": "ADK", "result": 1.42, "unit": "µM"}, {"measurement": "potency estimated from few doses", "setting": "CLK1", "result": 1.01, "unit": "µM"}, {"measurement": "potency estimated from few doses", "setting": "DYRK1A", "result": 1.53, "unit": "µM"}, {"measurement": "potency estimated from few doses", "setting": "GSK3A", "result": 0.125, "unit": "µM"}, {"measurement": "potency estimated from few doses", "setting": "GSK3B", "result": 0.0837, "unit": "µM"}, {"measurement": "potency estimated from few doses", "setting": "ICK", "result": 1.04, "unit": "µM"}, {"measurement": "potency estimated from few doses", "setting": "NQO2", "result": 1, "unit": "µM"}, {"measurement": "potency estimated from few doses", "setting": "PRKCA", "result": 0.0451, "unit": "µM"}, {"measurement": "potency estimated from few doses", "setting": "PRKCB", "result": 0.124, "unit": "µM"}, {"measurement": "potency estimated from few doses", "setting": "PRKCD", "result": 0.0644, "unit": "µM"}, {"measurement": "potency estimated from few doses", "setting": "PRKCQ", "result": 0.0217, "unit": "µM"}, {"measurement": "potency estimated from few doses", "setting": "RPS6KA6", "result": 0.0526, "unit": "µM"}, {"measurement": "potency estimated from few doses", "setting": "RPS6KB1", "result": 1.67, "unit": "µM"}]}]}
